Broadly, the inhibition is the change of the read-out against control, counted positive when it falls.

Among the data in PubChem BioAssay are growth inhibition, inhibition and outcome values, retold here.

Experiment [1] can be described thus: antimalarial activity against Dd2 strain (AID 2302;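 active = growth inhibition above 50% at the single 2 µM test dose, taken to imply half-maximal potency below 2 µM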;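 also: 0% = DMSO untreated growth and 100% = chloroquine plus artemisinin killed control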). The conditions noted are these: P. falciparum Dd2 in RBCs, LDH growth readout, 72 h; at 2 µM; active compounds read high.
Experiment [2] in a line: HepG2 cytotoxicity, primary screen, cytotoxicity control for P. falciparum antimalarial project, cell-based, ATP luminescence (AID 2303;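 active = inhibition above 50%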;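 also: 0% = DMSO wells and 100% = digitonin-killed cells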). To be noted: HepG2 viability, 24-48 h, at 10 µM, active compounds read high.
For experiment [3], the target named is L-lactate dehydrogenase (Plasmodium falciparum (isolate CDC / Honduras)) (UniProt Q27743). Briefly: PfLDH activity inhibition – cell lysate, 3D7 strain, counter-screen for P. falciparum growth inhibition project (AID 2304).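 Also: 0% = vehicle and 100% = reference inhibitor.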 To be noted: P. falciparum 3D7 crude extract, LDH APAD/NBT absorbance; at 2 µM; active compounds read high. For orientation: A counterscreen serves to expose hits that act by an unwanted route or on another target.

Experiment [4] in a line: inhibition of 3D7 malaria parasite growth – strain 3D7 (AID 2306).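 Also: 0% = DMSO wells and 100% = chloroquine plus artemisinin control wells.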 To be noted: P. falciparum 3D7 erythrocytic growth, LDH absorbance, 72 h; at 2 µM; active compounds read high.
Experiment [5] has as its target Calcium-dependent protein kinase 1 (Plasmodium falciparum (isolate 3D7)) (UniProt P62344). Briefly: PfCDPK1 kinase inhibitors, biochemical, TCAMS library (AID 1159585; cut-off not given, nearly all actives have IC50 up to about 0.98 µM;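 also: inhibitors leave more ATP so luminescence rises with inhibition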). The conditions noted are these: recombinant PfCDPK1, Kinase-Glo ATP depletion luminescence. Background: Kinase-Glo measures the ATP left after a reaction by luminescence.
For experiment [6], the target named is Plasmodium falciparum protein kinase 6 (PK6, PF3D7_1337100) (UniProt Q8IDW1). Briefly: PfPK6 kinase inhibitors, biochemical, TCAMS library (AID 1159586). The conditions noted are these: recombinant PfPK6, Kinase-Glo ATP depletion luminescence.
Experiment [7] concerns the target Protein kinase 7 (PK7), Plasmodium falciparum 3D7 (PF3D7_0213400) (UniProt Q7YTF7). Briefly: inhibition of Plasmodium PK7 catalytic activity – biochemical, TCAMS antimalarial set, Kinase-Glo luminescence (AID 1159587). The conditions noted are these: recombinant PfPK7, Kinase-Glo ATP depletion luminescence.
Experiment [8] has as its target Calcium-dependent protein kinase 4 (Plasmodium falciparum (isolate 3D7)) (UniProt Q8IBS5). Briefly: PfCDPK4 kinase inhibitors, biochemical, TCAMS library (AID 1159588; cut-off not given, nearly all actives have IC50 up to about 0.91 µM). The conditions noted are these: recombinant PfCDPK4, Kinase-Glo ATP depletion luminescence.

Values without a mark were called inactive. For some of these results: Measured potencies and affinities stand elsewhere. Activity calls are given as the source filed them. Unless noted, no rule for the calls is given here.

Chain of Calcium-dependent protein kinase 1 (Plasmodium falciparum (isolate 3D7)) (P62344 whole entry, looked up): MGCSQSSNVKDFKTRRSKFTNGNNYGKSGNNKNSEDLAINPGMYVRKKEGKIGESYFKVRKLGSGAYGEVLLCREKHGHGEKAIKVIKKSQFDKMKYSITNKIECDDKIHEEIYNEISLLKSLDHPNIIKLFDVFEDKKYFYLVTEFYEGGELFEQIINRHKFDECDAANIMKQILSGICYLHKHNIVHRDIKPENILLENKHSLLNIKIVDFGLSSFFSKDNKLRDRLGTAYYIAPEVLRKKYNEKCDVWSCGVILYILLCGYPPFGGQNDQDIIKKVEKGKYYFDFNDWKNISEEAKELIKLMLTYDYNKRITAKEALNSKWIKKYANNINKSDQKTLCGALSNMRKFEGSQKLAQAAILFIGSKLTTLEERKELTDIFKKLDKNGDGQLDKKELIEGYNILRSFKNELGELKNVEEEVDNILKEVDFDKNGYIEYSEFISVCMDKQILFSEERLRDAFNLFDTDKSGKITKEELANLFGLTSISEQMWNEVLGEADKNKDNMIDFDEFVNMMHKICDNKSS
Chain of Protein kinase 7 (PK7), Plasmodium falciparum 3D7 (PF3D7_0213400) (Q7YTF7 1-343): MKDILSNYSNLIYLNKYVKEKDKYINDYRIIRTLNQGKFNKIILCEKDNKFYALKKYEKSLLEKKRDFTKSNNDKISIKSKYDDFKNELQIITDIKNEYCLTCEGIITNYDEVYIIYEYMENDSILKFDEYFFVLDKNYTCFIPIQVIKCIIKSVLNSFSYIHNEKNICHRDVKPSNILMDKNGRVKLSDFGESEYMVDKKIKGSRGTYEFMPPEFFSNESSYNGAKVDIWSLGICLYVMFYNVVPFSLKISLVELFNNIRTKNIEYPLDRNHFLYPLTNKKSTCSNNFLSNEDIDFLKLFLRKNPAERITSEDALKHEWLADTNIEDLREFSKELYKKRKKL
Chain of L-lactate dehydrogenase (Plasmodium falciparum (isolate CDC / Honduras)) (Q27743 whole entry, looked up): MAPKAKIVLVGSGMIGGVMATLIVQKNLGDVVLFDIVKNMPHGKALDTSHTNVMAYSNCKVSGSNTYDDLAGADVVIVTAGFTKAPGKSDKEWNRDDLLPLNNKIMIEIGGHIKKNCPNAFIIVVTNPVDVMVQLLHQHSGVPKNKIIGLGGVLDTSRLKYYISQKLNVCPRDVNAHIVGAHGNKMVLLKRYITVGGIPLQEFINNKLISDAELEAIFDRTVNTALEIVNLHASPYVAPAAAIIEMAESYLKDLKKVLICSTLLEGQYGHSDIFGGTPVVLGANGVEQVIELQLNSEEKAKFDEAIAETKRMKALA
Chain of Plasmodium falciparum protein kinase 6 (PK6, PF3D7_1337100) (Q8IDW1 1-305): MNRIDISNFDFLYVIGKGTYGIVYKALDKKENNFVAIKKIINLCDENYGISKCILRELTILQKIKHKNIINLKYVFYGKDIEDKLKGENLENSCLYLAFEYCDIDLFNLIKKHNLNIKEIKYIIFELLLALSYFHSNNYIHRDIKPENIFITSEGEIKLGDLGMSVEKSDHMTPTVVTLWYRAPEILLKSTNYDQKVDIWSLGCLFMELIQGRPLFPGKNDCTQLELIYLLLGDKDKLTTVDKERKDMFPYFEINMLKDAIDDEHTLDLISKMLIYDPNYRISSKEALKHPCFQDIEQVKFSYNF
Chain of Calcium-dependent protein kinase 4 (Plasmodium falciparum (isolate 3D7)) (Q8IBS5 whole entry, looked up): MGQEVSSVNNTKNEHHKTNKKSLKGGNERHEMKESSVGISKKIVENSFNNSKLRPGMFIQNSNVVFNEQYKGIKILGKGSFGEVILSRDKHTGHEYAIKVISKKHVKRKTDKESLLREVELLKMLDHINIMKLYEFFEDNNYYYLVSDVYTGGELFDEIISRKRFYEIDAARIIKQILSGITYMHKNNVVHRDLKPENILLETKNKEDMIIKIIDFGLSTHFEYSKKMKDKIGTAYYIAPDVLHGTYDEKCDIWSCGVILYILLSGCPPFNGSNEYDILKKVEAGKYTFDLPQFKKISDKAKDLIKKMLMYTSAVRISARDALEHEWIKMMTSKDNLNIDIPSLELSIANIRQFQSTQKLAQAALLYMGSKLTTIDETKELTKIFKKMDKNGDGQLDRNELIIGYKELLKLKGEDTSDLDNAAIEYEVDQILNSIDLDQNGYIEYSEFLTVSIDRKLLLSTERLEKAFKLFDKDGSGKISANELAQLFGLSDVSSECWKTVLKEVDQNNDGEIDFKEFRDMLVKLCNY

Take `OCCN1CCN(Cc2cccc(-c3cccc(-c4nc5ccc(F)cc5[nH]4)c3)c2)CC1`: the growth inhibition in experiment [1] is 99% (active); in experiment [4], 102% (active). The inhibition in experiment [2] was 41%; in experiment [3], -2%. Besides, the result in experiment [5], in experiment [6], in experiment [7] and in experiment [8] was inactive.

Turning to `Cn1cc(C(=O)Nc2cccc(-c3cccc(-c4nc5ccc(F)cc5[nH]4)c3)c2)n(C)c1=O`, the growth inhibition is 50% (active) in experiment [1] and 98% (active) in experiment [4]. Also, the values for the inhibition in experiment [2] and in experiment [3] were 15% and -1%, respectively. In addition, the result in experiment [5], in experiment [6], in experiment [7] and in experiment [8] was inactive.

For the compound `CCN(CC)CCCC(C)Nc1cc(C)nc2cc(Cl)ccc12` (stereo not given), the growth inhibition in experiment [1] is 7%; in experiment [4] it was 100% (active). The inhibition was 9% in experiment [2] and 5% in experiment [3]. The outcome in experiment [5], in experiment [6], in experiment [7] and in experiment [8] was inactive.

Consider `COc1ccccc1CCNc1nc(C)cc(N[C@@H](CC(C)C)C(=O)NCc2cccc(F)c2)n1`, for which the growth inhibition was 79% (active) in experiment [1] and 94% (active) in experiment [4]. In addition, the inhibition in experiment [2] was 20%; in experiment [3] it was -3%. Moreover, the outcome in experiment [5], in experiment [6], in experiment [7] and in experiment [8] was inactive.

`O=C(/C=C/c1ccc(Cl)cc1)Nc1ccc2nc(CN3CCCC3)ccc2c1`: the growth inhibition in experiment [1] is 30%; in experiment [4] it was 85% (active). In addition, the values for the inhibition in experiment [2] and in experiment [3] were 47% and -2%, respectively. For the same compound, the outcome in experiment [5], in experiment [6], in experiment [7] and in experiment [8] was inactive.

As to `N#Cc1cncc(-c2nc3c(N4CCC(Cc5ccccc5)CC4)cccc3n2C2CCNC2)c1` (stereo not given), the values for the growth inhibition in experiment [1] and in experiment [4] were 7% and 88% (active), respectively. Moreover, the results for the inhibition in experiment [2] and in experiment [3] were 5% and -1%, respectively. Also, the outcome in experiment [5], in experiment [6], in experiment [7] and in experiment [8] was inactive.

For the compound `Cc1cc(C)n(Cc2ccc(C(=O)NCC3CCCCC3)cc2)n1`, the values for the growth inhibition in experiment [1] and in experiment [4] were 1% and 95% (active), respectively. Also, the inhibition is 0% in experiment [2] and 2% in experiment [3]. Also, the result in experiment [5], in experiment [6], in experiment [7] and in experiment [8] was inactive.

Regarding `CCCCCC(=O)N1CCOC(CCN2CCC(c3ccccc3)CC2)(c2ccc(Cl)c(Cl)c2)C1` (stereo not given), the growth inhibition is 51% (active) in experiment [1] and 89% (active) in experiment [4]. For the same compound, the results for the inhibition in experiment [2] and in experiment [3] were 17% and 1%, respectively. Further, the result in experiment [5], in experiment [6], in experiment [7] and in experiment [8] was inactive.

`Cc1cc(N[C@@H](Cc2ccccc2)C(=O)NCCc2ccccc2)nc(NCc2ccccc2C)n1`: the values for the growth inhibition in experiment [1] and in experiment [4] were 85% (active) and 99% (active), respectively. For the same compound, the inhibition is 37% in experiment [2] and -2% in experiment [3]. Also, the outcome in experiment [5], in experiment [6], in experiment [7] and in experiment [8] was inactive.

With `COc1ccc2c(NN=Cc3cccc([N+](=O)[O-])c3)cc(C)nc2c1`, the growth inhibition in experiment [1] is 97% (active); in experiment [4] it was 101% (active). The figures for the inhibition in experiment [2] and in experiment [3] were 18% and -6%, respectively. Also, the outcome in experiment [5], in experiment [6], in experiment [7] and in experiment [8] was inactive.

On to `c1ccc(-c2nc(Nc3nc4ccccc4[nH]3)[nH]c2-c2ccccc2)cc1`, for which the growth inhibition in experiment [1] is 61% (active); in experiment [4], 96% (active). Also, the inhibition in experiment [2] was 14%; in experiment [3] it was -5%. Besides, the result in experiment [5], in experiment [6], in experiment [7] and in experiment [8] was inactive.

Take `NC1=NC(c2ccccc2)N(c2ccccc2)C(N)=N1` (stereo not given): the growth inhibition in experiment [1] was 85% (active); in experiment [4], 96% (active). The inhibition is 0% in experiment [2] and 2% in experiment [3]. The result in experiment [5], in experiment [6], in experiment [7] and in experiment [8] was inactive.

In the case of `c1ccc(CNc2nc(NCCc3cnc[nH]3)nc(NCc3cccc4ccccc34)n2)cc1`, the growth inhibition was 1% in experiment [1] and 91% (active) in experiment [4]. Besides, the inhibition in experiment [2] was 9%; in experiment [3] it was -4%. Also, the result in experiment [5], in experiment [6], in experiment [7] and in experiment [8] was inactive.

`CCCCCCCOc1ccc(NC(=O)Nc2ccc(Cn3ncc(N4CCCNCC4)c(Cl)c3=O)cc2)cc1`: the growth inhibition in experiment [1] was 28%; in experiment [4] it was 87% (active). The inhibition in experiment [2] was 60% (active); in experiment [3], 2%. In addition, the outcome in experiment [5], in experiment [6], in experiment [7] and in experiment [8] was inactive.

Consider `COc1cc(F)c2nccc([C@@H](O)CN3CCC(NCc4ccc5c(n4)NC(=O)CS5)CC3)c2c1`, for which the growth inhibition in experiment [1] is 25%; in experiment [4], 103% (active). In addition, the values for the inhibition in experiment [2] and in experiment [3] were 23% and -4%, respectively. In addition, the result in experiment [5], in experiment [6], in experiment [7] and in experiment [8] was inactive.

`CCOc1ccc(NC(C)=O)c(O)c1`: the growth inhibition in experiment [1] was 0%; in experiment [4] it was 96% (active). The results for the inhibition in experiment [2] and in experiment [3] were 6% and -1%, respectively. The outcome in experiment [5], in experiment [6], in experiment [7] and in experiment [8] was inactive.

As for `CCN(CCCN1CCCCC1)c1cc(C)nc(Nc2cc(Cl)ccc2C)n1`, the growth inhibition in experiment [1] is 37%; in experiment [4] it was 99% (active). Besides, the inhibition was 36% in experiment [2] and -1% in experiment [3]. Further, the result in experiment [5], in experiment [6], in experiment [7] and in experiment [8] was inactive.

`CCOc1ccc2c(NN=Cc3cccc(Cl)c3)cc(C)nc2c1`: the growth inhibition in experiment [1] is 34%; in experiment [4], 93% (active). Moreover, the figures for the inhibition in experiment [2] and in experiment [3] were -5% and -2%, respectively. For the same compound, the outcome in experiment [5], in experiment [6], in experiment [7] and in experiment [8] was inactive.

Consider `COc1ccc2nccc([C@@H](O)CN3CCC(NCc4cc5ccc(C#N)cc5[nH]4)CC3)c2c1`, for which the values for the growth inhibition in experiment [1] and in experiment [4] were 39% and 100% (active), respectively. The inhibition is 31% in experiment [2] and 0% in experiment [3]. In addition, the result in experiment [5], in experiment [6], in experiment [7] and in experiment [8] was inactive.

Take `CC(C)(C)c1ccc(O)c(CNC2CCCCC2)c1`: the growth inhibition in experiment [1] is 98% (active); in experiment [4], 100% (active). Further, the inhibition was 5% in experiment [2] and -2% in experiment [3]. Moreover, the outcome in experiment [5], in experiment [6], in experiment [7] and in experiment [8] was inactive.
